Screening results deposited in PubChem by Johns Hopkins Ion Channel Center.
This is a sample that favours compounds with a hit; in the whole collection about 1.6% have one here.
KCNQ2 inh: inhibitors of rat KCNQ2 potassium channel | O88943 | CHO-K1 KCNQ2, FluxOR thallium flux, 20 min; hits give low values | B-score at 10 µM | hit rate 1.1% among 310,000;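 active means fluorescence ratio B-score at most minus 3 library SDs, with starting brightness B-score within 2 library SDs, cut at about -5.5 in these data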
Target sequence (O88943 whole entry, looked up): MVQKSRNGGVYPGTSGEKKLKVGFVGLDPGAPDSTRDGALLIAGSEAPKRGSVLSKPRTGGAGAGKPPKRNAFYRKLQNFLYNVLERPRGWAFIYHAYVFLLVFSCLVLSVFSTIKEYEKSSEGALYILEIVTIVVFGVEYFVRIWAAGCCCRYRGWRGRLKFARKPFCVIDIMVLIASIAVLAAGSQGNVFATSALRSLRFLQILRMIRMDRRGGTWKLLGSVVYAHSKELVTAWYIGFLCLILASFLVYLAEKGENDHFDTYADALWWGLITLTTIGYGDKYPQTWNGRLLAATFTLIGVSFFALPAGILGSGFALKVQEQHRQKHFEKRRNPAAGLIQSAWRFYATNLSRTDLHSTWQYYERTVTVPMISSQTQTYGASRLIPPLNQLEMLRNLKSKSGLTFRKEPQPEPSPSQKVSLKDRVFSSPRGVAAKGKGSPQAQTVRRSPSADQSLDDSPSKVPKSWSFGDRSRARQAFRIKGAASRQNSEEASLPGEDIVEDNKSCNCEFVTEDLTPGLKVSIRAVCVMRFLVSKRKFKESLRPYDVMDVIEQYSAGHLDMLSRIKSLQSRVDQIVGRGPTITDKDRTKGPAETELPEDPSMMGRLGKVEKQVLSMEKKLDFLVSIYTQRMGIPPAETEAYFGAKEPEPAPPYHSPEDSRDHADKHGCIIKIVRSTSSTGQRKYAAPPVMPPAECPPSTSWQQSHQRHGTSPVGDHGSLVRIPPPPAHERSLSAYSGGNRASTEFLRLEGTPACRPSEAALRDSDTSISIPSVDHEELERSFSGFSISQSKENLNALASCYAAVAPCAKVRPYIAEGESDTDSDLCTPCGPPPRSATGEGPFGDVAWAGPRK
KCNQ2 pot: enhances the rat KCNQ2 potassium channel. CHO-K1 KCNQ2, FluxOR thallium flux fluorescence; hits give high values. B-score at 10 µM. hit rate 0.54% among 310,000. AID 2239;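 active means fluorescence ratio B-score at least 3 SD of library B-scores, with initial fluorescence B-score within 3 of them, cut at about 5.3 in these data; same plate scores as AID 2156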;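 further: B-score of peak minus minimum over baseline fluorescence ratio after K+ and Tl+ stimulus; positive B-score means potentiation of KCNQ2 with more thallium influx and brighter signal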
KCNQ2 inh conf: rat KCNQ2 channel inhibition, confirmatory screen; shares compounds with KCNQ2 inh; AID 493025; activity change, negative = inhibition, % at 10 µM; KCNQ2-expressing cells, thallium flux; hits give low values; hit rate 57% among 1,000;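 further: 0% = vehicle wells and values are ratio percent relative to vehicle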
KCNQ1 spec: selectivity of KCNQ2 inhibitors against human KCNQ1; KCNQ1-expressing cells, FluxOR thallium flux fluorescence; hits give low values; hit rate 15% among 1,000; activity change, negative = inhibition, % at 10 µM; shares compounds with KCNQ2 inh;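 active means activity change at least 3 SD of negative controls below their mean in both duplicate wells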;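 further: CHO cells stably transfected with KCNQ1 and depolarized by potassium stimulus; peak minus minimum fluorescence over baseline after thallium addition; 0% = vehicle negative control and -100% = blank without thallium stimulus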
CHO Tl ctr: counter-screen for KCNQ2 inhibitors: effect in parental CHO cells | AID 493029 | hit rate 14% among 1,000 | activity change, % at 10 µM | thallium flux counter-screen; hits give low values | shares compounds with KCNQ2 inh;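 further: 0% = vehicle negative controls with stimulus buffer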
KCNQ2 patch conf: blocks rat KCNQ2 current in automated patch clamp; AID 588531; KCNQ2-expressing cells; shares compounds with KCNQ2 inh; calls only at 10 µM; hit rate 49% among 550
Kir21 confirm: confirmation of mouse Kir2.1 potassium channel inhibitors; shares compounds with KCNQ2 pot; Kir2.1-expressing cells, FluxOR thallium flux fluorescence; hits give low values; Tl flux remaining, % of negative control (hits give low values), % at 10 µM; hit rate 41% among 2,300; AID 2032;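 active means Primary-screen hit whose thallium flux fell at least 3 control SD below untreated wells in both duplicates, with normal baseline fluorescence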;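 further: 0% = blank wells without stimulus and 100% = stimulated no-compound controls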
HEK293 ctr: parental HEK293 activity in Kir2.1 inhibitor counter-screen; shares compounds with KCNQ2 pot; parental HEK293 cells, FluxOR thallium flux fluorescence; 0% = unstimulated blank wells; FluxOR signal as % of negative control (100 = no effect), % at 10 µM; hit rate 19% among 2,300; AID 2105;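 active means dye signal at least 3 control SD above or below untreated wells in both duplicates, raw fluorescence within 3, either direction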;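 further: percent is based on the flux ratio of peak minus minimum fluorescence over baseline F0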
CHO-K1 Tl ctr: parental CHO-K1 activity in KCNQ2 potentiator counter-screen; shares compounds with KCNQ2 pot; parental CHO-K1 cells, FluxOR thallium flux fluorescence; zero = vehicle mean+3SD, 100% = vehicle-minus-blank window; activity increase over 3SD of controls, % at 10 µM; hit rate 43% among 1,200; AID 2282;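 active means signal rise of at least 3 SD above the untreated control mean, in both duplicate wells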;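 further: counter screen of KCNQ2 potentiator hits so any rise reflects channel-independent effects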
KCNQ1 pot spec: human KCNQ1 counter-target activity of KCNQ2 potentiators; AID 2283; CHO KCNQ1 stable, FluxOR thallium flux fluorescence; beyond 3SD, as % of vehicle-control signal; hit rate 28% among 1,200; activation over 3SD threshold, % at 10 µM; shares compounds with KCNQ2 pot;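 active means fluorescence ratio rise of at least 3 SD of vehicle wells above their mean, in both replicate wells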;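 further: 0% = vehicle mean plus 3 SD and 100% = vehicle minus unstimulated blank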
KCNQ2 pot confirm: rat KCNQ2 channel potentiator confirmation. hit rate 68% among 1,200. potentiation, less the hit threshold, % at 10 µM. shares compounds with KCNQ2 pot. CHO-KCNQ2 cells, FluxOR thallium flux fluorescence;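 active means fluorescence ratio rising 3 SD or more over the vehicle control mean in both replicates, plus primary screen hit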;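 further: peak minus minimum thallium fluorescence divided by baseline after K/Tl stimulus; 0% = vehicle mean plus 3 SD and 100% = vehicle minus unstimulated blank difference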
Kir2-1 sel: tests whether KCNQ2 potentiators also affect mouse Kir2.1. shares compounds with KCNQ2 pot. HEK293 Kir2.1, FluxOR thallium flux fluorescence. activity over 3SD threshold, % at 10 µM. hit rate 2% among 1,200;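 active means fluorescence ratio rise of at least 3 SD above the vehicle-control mean, seen in both replicates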;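 further: 0% = vehicle mean plus 3 SD and 100% = vehicle minus no-stimulus blank window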
KCNQ2 W236L pot: KCNQ2 potentiators acting on retigabine-insensitive rat KCNQ2 W236L mutant; shares compounds with KCNQ2 pot; CHO KCNQ2-W236L, automated patch clamp current; current increase over 3SD of negative controls (%), hits give high values, % at 25 µM; hit rate 10% among 940; AID 2558;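 active means current increase at least 3 SD of the untreated controls above them in both duplicate recordings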
The depositor's hits bear a star; i = inactive; x = not tested or not shown; + = active, no number; ! = a repeat was not active. Unless noted, how the calls were made is not given here.

SMILES	KCNQ2 inh	KCNQ2 pot	Kir21 confirm	HEK293 ctr	others
Cc1ccc(S(=O)(=O)NCCCNS(=O)(=O)c2ccccc2[N+](=O)[O-])cc1	i	0.26	x	x
COc1cc(C(=O)OCC(=O)NC(N)=O)cc(CN2C(=O)c3ccccc3C2=O)c1OC	i	x	x	x
COc1cccc(C(C)NC(=O)Cc2cccs2)c1 (centres undefined)	i	1.3	x	x
O=C(NC1CC1)C1CC(=O)N(c2cccc(Cl)c2Cl)C1 (centres undefined)	i	0.83	x	x
Cc1ccccc1NC(=O)CSc1nnc(CNC(=O)c2ccco2)n1C	i	1.7	x	x
CN1CCN(CCCN2c3ccccc3Sc3ccc(C(F)(F)F)cc32)CC1	-8.1*	-8.1	x	x	KCNQ2 inh conf=-34%*;KCNQ1 spec=i;CHO Tl ctr=i;KCNQ2 patch conf=i
Cc1ccc2nc(C)c(C(=O)NN=C3CCN(C)CC3)n2c1	i	0.34	x	x
Cc1cccc(C(=O)NNC(=O)C(=O)NC(C)(C)C)c1	i	3.2	x	x
Cc1cc(C)c2nc(C)cc(N/N=C/c3ccc(O)cc3)c2c1	-8.1*	-8.1	i	i
CC1Oc2ccccc2C=C1/C=N/Nc1ccc(C(=O)O)cc1 (centres undefined)	i	1.4	x	x
COC(=O)c1c(NC(=S)NNC(=O)c2ccc(Cl)s2)sc(C(=O)N(C)C)c1C	i	x	x	x
COc1ccc(CNc2cccc(C)n2)c(O)c1	i	x	x	x
Cc1sc2nc(CN3CCOCC3)[nH]c(=S)c2c1C	i	19*	i	412%*	CHO-K1 Tl ctr=-13;KCNQ1 pot spec=-8;KCNQ2 pot confirm=101*;Kir2-1 sel=-9;KCNQ2 W236L pot=i
COC(=O)/C(=C\Nc1ccc(Cl)c2ccccc12)c1ncc(C(F)(F)F)cc1Cl	-8.4*	-8.4	x	x	KCNQ2 inh conf=-18%*;KCNQ1 spec=i;CHO Tl ctr=i;KCNQ2 patch conf=i
CC1(C)CC(c2nc(-c3ccc(Br)cc3)cs2)CCS1 (centres undefined)	i	x	x	x
COc1ccccc1CNS(=O)(=O)c1ccc2c(c1)N(C(C)=O)CCO2	i	x	x	x
CC1=NNC(=O)C1CC(=O)N/N=C/C=C/c1ccccc1 (centres undefined)	i	8.8*	i	i	CHO-K1 Tl ctr=-10;KCNQ1 pot spec=-21;KCNQ2 pot confirm=-14;Kir2-1 sel=-37
COc1ccc(-c2noc(CCC(=O)NCC3CCCO3)n2)cc1OC (centres undefined)	i	x	x	x
O=C(O)C1CCN(C(=O)CSc2nc3ccccc3c(=O)n2-c2ccc(Cl)cc2)CC1	i	0.9	x	x
CCOC(=O)N1CCc2c(sc3c2c(=O)n(Cc2ccccc2)c(=O)n3Cc2cccc(C)c2)C1	-8.6*	-8.6	x	x	KCNQ2 inh conf=-44%*;KCNQ1 spec=-30%*;CHO Tl ctr=-28%*;KCNQ2 patch conf=i
Cc1ccc(NC(=S)NCc2ccc(S(N)(=O)=O)cc2)c(C)c1	i	0.24	x	x
COc1ccc(O)c(/C=C(\C#N)C(=O)Nc2ccccn2)c1	i	x	x	x
O=c1c2c(-c3cccs3)csc2ncn1-c1ccc(Br)cc1	i	x	x	x
Cc1cc(NC(=O)COc2coc(CN3CCN(c4ccccc4F)CC3)cc2=O)no1	i	x	x	x
O=C(Cc1ccsc1)Nc1ccc(S(=O)(=O)C(F)F)cc1	i	0.33	x	x
SMILES	KCNQ2 inh	KCNQ2 pot	Kir21 confirm	HEK293 ctr	others
CCCCN(Cc1cccs1)S(=O)(=O)c1csc(C(N)=O)c1	i	x	46%*	i
O=C(Nc1nnc(C2=COCCO2)o1)c1ccc([N+](=O)[O-])cc1	i	1.8	x	x
O=C(CCn1c(=O)oc2ccccc21)N(Cc1ccccc1)c1ccccc1	-11*	-11	x	x	KCNQ2 inh conf=-32%*;KCNQ1 spec=i;CHO Tl ctr=i;KCNQ2 patch conf=+
Cc1ccccc1OCc1n(CC(=O)OC2CC(C)CCC2C(C)C)c2ccccc2[n+]1C (centres undefined)	-11*	-11	14%*	i	KCNQ2 inh conf=-40%*!;KCNQ1 spec=i;CHO Tl ctr=i;KCNQ2 patch conf=+
CN1\C(=C/C=C/C=C/C=[N+](C)C)C(C)(C)c2ccccc21	-9.7*	-9.7	12%*	i	KCNQ2 inh conf=-48%*;KCNQ1 spec=-36%*;CHO Tl ctr=-36%*;KCNQ2 patch conf=+
CCn1c(=O)c(C(=O)NCc2ccccn2)c(O)c2ccccc21	i	18*	i	i	CHO-K1 Tl ctr=-20;KCNQ1 pot spec=-24;KCNQ2 pot confirm=35*;Kir2-1 sel=-53;KCNQ2 W236L pot=i
CN1CCC(=C(c2ccccc2)c2ccc(Br)cc2)CC1	i	x	38%*	i
N#C/C(=C\c1ccc(F)cc1F)S(=O)(=O)c1ccccn1	i	0.13	x	x
OCCNc1nc(Nc2ccc(Br)cc2)nc2ccccc12	-12*	-12	30%*	i	KCNQ2 inh conf=-26%*;KCNQ1 spec=i;CHO Tl ctr=i;KCNQ2 patch conf=i
CN1c2ccccc2C(C)(C)[C@]12C=Cc1cc(O)ccc1O2	-9.5*	-9.5	i	i	KCNQ2 inh conf=-34%*;KCNQ1 spec=i;CHO Tl ctr=i;KCNQ2 patch conf=i
COCCC(=O)N1CCC(Oc2ccc(C(=O)N3CCCCC3COC)cc2)CC1 (centres undefined)	i	x	x	x
O=C(Cc1ccc(Cl)cc1)NCc1ccccc1Cl	i	x	x	x
COC(=O)C(Cc1ccccc1)NC(=O)CCNC(=O)c1ccc(Br)cc1 (centres undefined)	i	x	x	x
Nc1c(Cl)cc(-c2csc(N3CCCC3c3nc4cc(Cl)c(N5CCCCC5)cc4n3CCOCCO)n2)cc1Cl (centres undefined)	i	6.3*	i	i	CHO-K1 Tl ctr=3.5*;KCNQ1 pot spec=-22;KCNQ2 pot confirm=-11;Kir2-1 sel=-24;KCNQ2 W236L pot=i
COc1ccc(C(=O)NCC(=O)OCC(=O)Nc2cccc(S(=O)(=O)N3CCCC3)c2)cc1	i	1.5	x	x
Cn1c(-c2cccc(Br)c2)cnc1NCc1ccccc1O	i	5.6*	75%*	i	CHO-K1 Tl ctr=2.7*;KCNQ1 pot spec=8.7*;KCNQ2 pot confirm=-13;Kir2-1 sel=-59
OCc1ccccc1OCCOc1ccc(Cl)c2cccnc12	i	x	x	x
